Measured values as given in PubChem BioAssay (NCATS).
Results filed as inconclusive are left out. The source made the active and inactive calls. Calls follow the shape of the dose curve; as a rule, active = well fitted curve in the direction sought with a large enough effect; inconclusive = small, poorly fitted or top-dose-only effect, or another doubt; inactive = no such curve, though single readings can be large; an effect the other way counts as inactive or inconclusive.

Columns and labels:
[1] = target: Rap guanine nucleotide exchange factor 3 (Homo sapiens) (UniProt O95398); experiment: Confirmatory qHTS for antagonist of cAMP-regulated guanine nucleotide exchange factor 3 (EPAC1) (AID 1645880); conditions: EPAC1 Rap1B-BODIPY-GDP exchange, fluorescence; activity, negative = inhibition: at 115 µM (top of the series); also: nearly all actives have a fitted effect of over 55% in size; also: potency is read from the fitted curve at half-maximal effect;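 as to activity, negative = inhibition: plate controls were DMSO only for no effect and full effect of the ATA control for full effect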
Chain of Rap guanine nucleotide exchange factor 3 (Homo sapiens) (O95398 whole entry, looked up): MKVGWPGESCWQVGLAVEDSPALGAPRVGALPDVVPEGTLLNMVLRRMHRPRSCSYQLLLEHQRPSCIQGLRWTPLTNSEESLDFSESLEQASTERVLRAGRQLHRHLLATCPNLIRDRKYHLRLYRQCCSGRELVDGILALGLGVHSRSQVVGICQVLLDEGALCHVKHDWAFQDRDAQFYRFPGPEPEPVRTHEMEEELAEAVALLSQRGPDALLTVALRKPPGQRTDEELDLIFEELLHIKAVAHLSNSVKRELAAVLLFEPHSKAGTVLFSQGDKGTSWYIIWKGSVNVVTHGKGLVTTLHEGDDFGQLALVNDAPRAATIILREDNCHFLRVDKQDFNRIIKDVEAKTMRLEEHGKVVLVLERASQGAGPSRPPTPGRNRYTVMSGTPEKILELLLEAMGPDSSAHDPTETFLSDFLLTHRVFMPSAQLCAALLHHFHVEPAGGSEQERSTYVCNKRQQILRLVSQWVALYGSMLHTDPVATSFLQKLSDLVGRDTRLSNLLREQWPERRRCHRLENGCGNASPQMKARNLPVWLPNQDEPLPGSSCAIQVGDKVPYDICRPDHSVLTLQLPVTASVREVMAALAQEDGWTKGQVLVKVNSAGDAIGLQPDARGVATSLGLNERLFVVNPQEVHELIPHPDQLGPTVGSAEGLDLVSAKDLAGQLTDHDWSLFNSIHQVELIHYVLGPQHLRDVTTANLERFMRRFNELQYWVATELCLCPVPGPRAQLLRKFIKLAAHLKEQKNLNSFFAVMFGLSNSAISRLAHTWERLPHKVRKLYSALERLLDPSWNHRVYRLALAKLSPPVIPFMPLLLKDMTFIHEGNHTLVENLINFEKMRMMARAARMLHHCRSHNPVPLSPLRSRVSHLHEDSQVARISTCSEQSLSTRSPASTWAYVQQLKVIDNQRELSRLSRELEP
How it was run: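 Released BODIPY-GDP fluoresces less than Rap1-bound BODIPY-GDP; the signal is followed at 480/540 nm at 5-min intervals over 30 min, after 5 min at room temperature. Reactions contain 100 nM EPAC1, 250 nM RAP1B-BODIPY-GDP and 50 uM GDP; results are normalized to ATA and DMSO.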

[2] = target: Rap guanine nucleotide exchange factor 3 (Homo sapiens) (UniProt O95398); experiment: Confirmatory qHTS for agonist of cAMP-regulated guanine nucleotide exchange factor 3 (EPAC1) (AID 1645881); also: nearly all actives have a fitted effect of over 75% in size; also: potency is read from the fitted curve at half-maximal effect;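 as to activation: EPAC1 catalysed release of BODIPY-GDP from Rap1B seen as fluorescence loss; 100% = effect of cAMP agonist control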
[3] = target: Rap guanine nucleotide exchange factor 3 (Homo sapiens) (UniProt O95398); experiment: Counterscreen qHTS for antagonist of cAMP-regulated guanine nucleotide exchange factor 3 (EPAC1) (AID 1645888); also: % of control where 0% means no effect
How it was run: (§1)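 Measured: fluorescence of BODIPY-GDP bound to Rap1B, which falls as exchange proceeds. Conditions include 50 uM competing GDP, 5 and 30 min reads, and a later cAMP challenge for antagonist detection.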

[4] = target: Rap guanine nucleotide exchange factor 3 (Homo sapiens) (UniProt O95398); experiment: Counterscreen qHTS for agonist of cAMP-regulated guanine nucleotide exchange factor 3 (EPAC1) (AID 1645889); also: nearly all actives have a fitted effect of over 40% in size; also: potency is read from the fitted curve at half-maximal effect; as to activation: % of control where 0% means no effect
How it was run: as §1

COCCN(CCOC)Cc1cc(=O)oc2cc(OC)c(Cl)cc12
inactive: Potency [1] | Potency [2] | activity change, negative = inhibition [3] -10.8% [at 30.8 µM]

CC1CCCN(C2(O)C(=O)Nc3ccc(Br)cc32)C1 (centres undefined)
inactive: Potency [1] | Potency [2] | Potency [3]

Cc1cc2ccccn2c1C(=O)c1ccc(F)cc1
inactive: Potency [1] | Potency [2] | Potency [3]

c1ccc(CNc2c(-c3cccc(SC4CCCCC4)c3)nc3ccccn23)cc1
inactive: Potency [1] | Potency [2] | activity change, negative = inhibition [3] 4.85% [at 30.8 µM] | activation [4] 4.1% [at 30.8 µM]

CCCNC(=O)c1ccc(N2CCC3(CC2)CC(c2ccccc2)=NO3)c(NC(=O)c2ccccc2)c1
inactive: Potency [1] | Potency [2] | Potency [3] | Potency [4]

Cc1oc2cc(Br)c(O)c(Br)c2c1-c1ccccc1
inactive: Potency [1] | Potency [2] | Potency [3]

COc1ccc(S(=O)(=O)Nc2ncccc2C)c2ccccc12
inactive: Potency [1] | Potency [2] | Potency [3]

COC(=O)c1ccc2nc(-c3ccc(OC)c(OC)c3)c(CC3CCCCC3)n2c1
inactive: Potency [1] | Potency [2] | Potency [3] | Potency [4]

COc1ccc(N2C(=O)CSC2c2ccccc2F)c(OC)c1 (centres undefined)
inactive: Potency [1] | Potency [2] | Potency [3] | Potency [4]

CC1CCCN(C2(O)C(=O)Nc3c(C(F)(F)F)cccc32)C1 (centres undefined)
inactive: Potency [1] | Potency [2] | activity change, negative = inhibition [3] -14.6% [at 30.8 µM]

Cc1ccc(-c2nn3cnnc3c3ccccc23)cc1C
inactive: Potency [1] | Potency [2] | activity change, negative = inhibition [3] -44.9% [at 30.8 µM] | activation [4] 5.84% [at 30.8 µM]

COc1ccc(Cl)cc1NC(=O)CN(C)Cc1ccc(OC)c(OC)c1
inactive: Potency [1] | Potency [2] | Potency [3]

Cc1nn(-c2c(Cl)cc(Cl)cc2Cl)c(=O)c2ccccc12
inactive: Potency [1] | Potency [2] | Potency [3]

O=C(c1ccccc1F)n1c2c(c3ccccc31)CCCC2
inactive: Potency [1] | Potency [2] | Potency [3]

CCCCc1c(C)nc2ccccc2c1SCCC#N
inactive: Potency [1] | Potency [2] | activity change, negative = inhibition [3] -10% [at 30.8 µM]

COc1ccc(S(=O)(=O)N2CCCC2)c(Cl)c1Cl
inactive: Potency [1] | Potency [2] | activity change, negative = inhibition [3] 12.2% [at 30.8 µM] | activation [4] 0.265% [at 30.8 µM]

Cc1ccn2c(-c3csc(NCc4ccccc4)n3)c(C)nc2c1
inactive: Potency [1] | Potency [2] | Potency [3]

COc1ccc(C2CC(=O)Oc3cc(C)c(Cl)cc32)cc1 (centres undefined)
inactive: Potency [1] | Potency [2] | Potency [3]

COc1ccccc1N(C)c1cc2c(c3c1ccn3C)C1CCC2O1 (centres undefined)
inactive: Potency [1] | Potency [2] | Potency [3]

O=c1ccc(NS(=O)(=O)c2ccc(Cl)cc2)cn1Cc1ccc(Cl)c(Cl)c1
active: Potency [1] 75.7 µM
inactive: Potency [2] | Potency [3]

CCn1c(=O)c(C(=O)NNS(=O)(=O)c2ccc(C)cc2)c(O)c2ccccc21
inactive: Potency [2] | Potency [3]
active: Potency [1] 75.7 µM

C=CCN(CC=C)Cc1cc(=O)oc2cc(C)cc(C)c12
inactive: Potency [1] | Potency [2] | activity change, negative = inhibition [3] -4% [at 30.8 µM]

COC(=O)C1=NN(c2ccccc2)C2(S1)SC(C(C)=O)=C(C)N2c1ccccc1 (centres undefined)
inactive: Potency [1] | Potency [2] | Potency [3]

O=C1OC(c2ccccc2)(c2ccccc2)c2ccsc21
inactive: Potency [1] | Potency [2] | Potency [3]

Cc1ccc(C2N(c3cccc(Cl)c3)C(=O)N3CCCN23)cc1 (centres undefined)
inactive: Potency [1] | Potency [2] | activity change, negative = inhibition [3] -4.78% [at 30.8 µM] | activation [4] 3.03% [at 30.8 µM]

Cc1ccc(C23CC4CC(CC(C(=O)N(C)C)(C4)C2)C3)cc1
inactive: Potency [1] | Potency [2] | Potency [3]

CCC(=O)OC1CC(C)N(C(=O)c2ccccc2)c2ccc(C)cc21 (centres undefined)
inactive: Potency [1] | Potency [2] | Potency [3] | Potency [4]

O=C(O)c1ccc(NC(=O)C(c2ccccc2)c2ccccc2)cc1
inactive: Potency [1] | Potency [2] | Potency [3]

CCOc1ccc(S(=O)(=O)N2CCCCC2)c(C)c1C
inactive: Potency [1] | Potency [2] | Potency [3]

C=CCOc1ccc(/C=N/NC(C)=O)cc1OCC
inactive: Potency [1] | Potency [2] | Potency [3] | Potency [4]

CC(OC(=O)c1ccccc1Oc1ccccc1)C(=O)NC1CC1 (centres undefined)
inactive: Potency [1] | Potency [2] | Potency [3] | Potency [4]

COc1ccc2ccc3c(c2c1)N=C[C@]1(O3)N(C)c2ccccc2C1(C)C
inactive: Potency [1] | Potency [2] | Potency [3]

COc1cnc(-c2ccccc2)nc1Sc1ccccc1
inactive: Potency [1] | Potency [2] | Potency [3]

COc1ccc(-n2cc(-c3ccccc3)c3c(N4CCOCC4)ncnc32)cc1
inactive: Potency [1] | Potency [2] | Potency [3]

COC(=O)c1cn(C(=O)c2ccc(C)cc2C)c2ccccc12
inactive: Potency [1] | Potency [2] | Potency [3] | Potency [4]

Cc1ccc(CN(Cc2ccco2)C(=O)c2ccco2)cc1
inactive: Potency [1] | Potency [2] | activity change, negative = inhibition [3] -4.7% [at 30.8 µM] | activation [4] 27.7% [at 30.8 µM]

COC(=O)c1ccc2nc(-c3ccc(Cl)cc3)c(Cc3cccc(F)c3)n2c1
inactive: Potency [1] | Potency [2] | Potency [3]

Cc1ccc(N2CC(NC(=O)C(=O)c3c[nH]c4ccccc34)CC2=O)cc1C (centres undefined)
inactive: Potency [1] | Potency [2] | Potency [3]

COc1ccc(C2CC(=O)Oc3cc(C)cc(C)c32)cc1 (centres undefined)
inactive: Potency [1] | Potency [2] | Potency [3]

COc1c(Cl)cc(Cl)cc1CNc1ccc(S(N)(=O)=O)cc1
inactive: Potency [1] | Potency [2] | Potency [3]

O=c1cc(N2CCCCC2)c(-c2ccccc2)nn1Cc1ccccc1
inactive: Potency [1] | Potency [2] | Potency [3]

CC(=O)Nc1ccc(NC(=O)C2Cc3c(-c4ccc5c(c4)OCO5)ccnc3O2)cc1 (centres undefined)
inactive: Potency [1] | Potency [2] | Potency [3]

CC1(C(=O)Nc2ccc3c(c2)OCO3)CCN1Cc1cccc2c1OCO2 (centres undefined)
inactive: Potency [1] | Potency [2] | activity change, negative = inhibition [3] -9.44% [at 30.8 µM] | activation [4] 19.3% [at 30.8 µM]

CCOC(=O)C1Oc2ccccc2C(c2ccc(F)cc2)=C1C(=O)OC (centres undefined)
inactive: Potency [1] | Potency [2] | activity change, negative = inhibition [3] -24.6% [at 30.8 µM] | activation [4] 13.2% [at 30.8 µM]

CCCCC1=C(C(=O)OCC)C(C(=O)OCC)Oc2ccccc21 (centres undefined)
inactive: Potency [1] | Potency [2] | Potency [3] | Potency [4]

CC(C)c1nc2cc(Cl)ccc2n(Cc2ccccc2)c1=O
inactive: Potency [1] | Potency [2] | Potency [3] | Potency [4]

Cc1cccc2c1NC(=O)C2(O)N1CCCC(C)C1 (centres undefined)
inactive: Potency [1] | Potency [2] | Potency [3] | Potency [4]

COC(=O)c1ccccc1C(=O)c1c(C)cc(C)cc1C
inactive: Potency [1] | Potency [2] | activity change, negative = inhibition [3] 4.03% [at 30.8 µM] | activation [4] 0.931% [at 30.8 µM]

Cc1cc(C)c2c(c1)OC(=O)CC2c1ccccc1C (centres undefined)
inactive: Potency [1] | Potency [2] | Potency [3] | Potency [4]

COC(=O)c1ccc2nc(-c3ccc(F)cc3)c(CC3CCCCC3)n2c1
inactive: Potency [1] | Potency [2] | activity change, negative = inhibition [3] -8.86% [at 30.8 µM] | activation [4] 6.82% [at 30.8 µM]

Cc1ccc(C2N(c3ccc(Cl)cc3)C(=O)N3CCCN23)cc1 (centres undefined)
inactive: Potency [1] | Potency [2] | Potency [3] | Potency [4]

Cc1ccc(C2(c3noc(CN(C)CC4CCCCO4)n3)CCCC2)cc1 (centres undefined)
inactive: Potency [1] | Potency [2] | activity change, negative = inhibition [3] -7.57% [at 30.8 µM] | activation [4] -0.372% [at 30.8 µM]

COc1ccc(C(=O)N(Cc2ccccc2)c2cccc(C)c2)cc1
inactive: Potency [1] | Potency [2] | Potency [3] | Potency [4]

COCCN(CCOC)Cc1cc(=O)oc2cc(C)cc(C)c12
inactive: Potency [1] | Potency [2] | Potency [3] | Potency [4]

Cc1ccc(O)c(C(=O)c2cc(C#N)c(=O)n(-c3nccs3)c2)c1
inactive: Potency [1] | Potency [3]
active: Potency [2] 100 µM | Potency [4] 35.5 µM

O=C1[C@H]2CCC=C[C@H]2[C@H](c2ccccc2Br)N1Cc1ccccc1
inactive: Potency [1] | Potency [2] | Potency [3] | Potency [4]

COc1ccccc1C1CC(=O)Oc2cc(C)c(Cl)c(C)c21 (centres undefined)
inactive: Potency [1] | Potency [2] | activity change, negative = inhibition [3] 3.69% [at 30.8 µM] | activation [4] 15.1% [at 30.8 µM]

O=C(c1noc2c1CCc1ccccc1-2)N1CCCc2ccccc21
inactive: Potency [1] | Potency [2] | Potency [3] | Potency [4]

C=C1SC(Nc2c(C)cc(C)cc2C)=NC12CCCCC2
inactive: Potency [1] | Potency [2] | Potency [3] | Potency [4]

CC(C)CN(C(=O)c1ccco1)c1nc2ccccc2s1
inactive: Potency [1] | Potency [2] | Potency [3] | Potency [4]

COC(=O)c1ccc2nc(-c3ccc(F)cc3)c(Cc3cccc(F)c3)n2c1
inactive: Potency [1] | Potency [2] | Potency [3] | Potency [4]

CCCCC[C@@H]1C=C(C(=O)O)[C@H](c2ccc(Cl)c(Cl)c2)N1S(=O)(=O)c1ccc(C)cc1
inactive: Potency [2] | Potency [3] | Potency [4]
active: Potency [1] 30.1 µM

Cc1cc(C)c(C(=O)c2ccccc2)c(C)c1
inactive: Potency [1] | Potency [2] | Potency [3] | Potency [4]

COC(=O)c1ccc2nc(-c3ccc(Cl)cc3)c(CC3CCCCC3)n2c1
inactive: Potency [1] | Potency [2] | Potency [3] | Potency [4]

CCCC(CNC(C)=O)(C1=CCCCC1)c1ccccc1 (centres undefined)
inactive: Potency [1] | Potency [2] | activity change, negative = inhibition [3] 1.17% [at 30.8 µM] | activation [4] 15.1% [at 30.8 µM]

O=C(O)Cc1ccc(NC(=O)C(c2ccccc2)c2ccccc2)cc1
inactive: Potency [1] | Potency [2] | activity change, negative = inhibition [3] -6.7% [at 30.8 µM] | activation [4] 5.55% [at 30.8 µM]
